Compounds without any hit were thinned out: in the full panel of roughly 83,000, 20% have a hit.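 Each cell line was grown in a 96-well plate and treated with one concentration of compound for 48 hours. Values below 10 were considered active.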 Values without a mark were called inactive. Active and inactive are the calls of the source.
Columns and labels:
Test in all cases: NCI-60 one-dose screen, 48 h (100 = growth as untreated, 0 = no growth, -100 = all killed)
Settings in all cases: 10 µM unless noted
T-47D breast = system: T-47D breast
BT-549 breast = system: BT-549 breast
MDA-MB-435 melanoma = system: MDA-MB-435 melanoma
SW-620 colon = system: SW-620 colon
MCF7 breast = system: MCF7 breast
HCT-116 colon = system: HCT-116 colon
HCC-2998 colon = system: HCC-2998 colon
KM12 colon = system: KM12 colon

Compound	growth (T-47D breast)	growth (BT-549 breast)	growth (MDA-MB-435 melanoma)	growth (SW-620 colon)	growth (MCF7 breast)	growth (HCT-116 colon)	growth (HCC-2998 colon)	growth (KM12 colon)
O=C1OC2C(I)C3CC2C1C3c1ccccc1 (configuration not stated)	95.2%	152%	131%	96.1%	109%	96.8%	105%	108%
O=C1/C(=C/c2ccc(Cl)cc2Cl)CN(S(=O)(=O)c2ccccc2)C/C1=C\c1ccc(Cl)cc1Cl	23.7%	-72.8% (active)	3.98% (active)	-15.2% (active)	13.9%	-84% (active)	-15.3% (active)	-57.2% (active)
O=C(Cn1cc(CN2C(=O)c3ccccc3S2(=O)=O)nn1)Nc1ccc([N+](=O)[O-])cc1Cl	76.9%	103%	103%	98.1%	83%	103%	98.4%	93.8%
CCCCCCCCCC(=O)Oc1ccc(/C(=C(/C)Cc2cccc(OC)c2)c2ccc(OCCN(C)C)cc2)cc1	69.4%	108%	103%	104%	58.2%	102%	100%	104%
CCCCCC(=O)Oc1ccc(/C(=C(\C)c2ccccc2)c2ccc(OCCN(CC)CC)cc2)cc1	39%	72.7%	70.3%	70.8%	29.6%	50.7%	88.1%	62%
COc1ccc(CN(c2ccc(C)cc2)C2OC(=O)c3ccccc32)cc1OC (configuration not stated)	95.2%	106%	100%	99.2%	92.5%	105%	102%	102%
CCN(CC)CCCNc1cc(OC)cc2nc3cc(Cl)ccc3nc12	29.8%	2.46% (active)	-90.4% (active)	-36.9% (active)	-2.19% (active)	-91.8% (active)	27.5%	-51.4% (active)
COc1ccc(-c2cc(C(=O)N=Nc3c(O)[nH]c4ccccc34)no2)cc1	98%	109%	102%	96.9%	95.1%	100%	107%	101%
CC(C)(C)c1nn(-c2ccccc2)c2c1CC1(CN2Cc2ccc3c(c2)OCO3)C(=O)c2ccccc2C1=O	94.6%	101%	106%	101%	97.9%	88.9%	96.9%	105%
COc1cc(NCCCCN=C(N)N)c2ncccc2c1	18%	54.4%	104%	80.8%	-48% (active)	79.1%	84.3%	47.5%
CNCCCn1c2c(c3ccc([N+](=O)[O-])cc3c1=O)C(=O)c1cc(OC)cnc1-2	-7.15% (active)	-25.6% (active)	-76.7% (active)	-34.1% (active)	0.912% (active)	-53.9% (active)	11.1%	-4.18% (active)
CSc1nc(NCCCNc2ccnc3cc(Cl)ccc23)cc(-c2ccccc2)n1	66.3%	86.9%	55.4%	72%	6.05% (active)	43.1%	-59.6% (active)	68.3%
COCCOC(=O)C1=C(C)NC(=S)NC1c1ccc2c(c1)OCO2 (configuration not stated)	94.8%	109%	104%	106%	89.6%	103%	109%	100%
Cc1ccc(Nc2nc(N)nc(Nc3ccc4ccccc4c3)n2)cc1	36.2%	48.1%	16.6%	23.5%	29.6%	21.8%	77.5%	25.1%
CC(C)c1c(C(=O)Nc2ccccc2)c(-c2ccccc2)c(-c2ccc(F)cc2)n1CC[C@@H]1CC=CC(=O)O1	17.1%	-30.6% (active)	2.54% (active)	-45.1% (active)	-22.8% (active)	-62.5% (active)	-69.8% (active)	-60.7% (active)
O=c1c2cccc3c(NC4CCCCC4)ccc(c32)c2nc3ccccc3n12	32.5%	94.1%	103%	80.1%	13.5%	85.3%	51.7%	81.1%
NS(=O)(=O)c1ccc(-n2ncc3c(=O)[nH]c(CN4CCN(c5cc6c(cc5F)c(=O)c(C(=O)O)cn6C5CC5)CC4)nc32)cc1	106%	68.9%	99.9%	98.8%	94.9%	100%	93.9%	102%
CCCCCCCCCc1cc(CN2CCCCC2)c(O)c(CN2CCCCC2)c1	19.8%	70.1%	78.4%	69.8%	44%	39.1%	68.2%	50.6%
O=C1/C(=C\c2cn(C(=O)c3ccc(Cl)cc3)c3ccccc23)c2ccccc2N1c1c(Cl)cccc1Cl	92.5%	107%	116%	105%	95.7%	94.1%	102%	111%
COc1cccc(-c2nc3sccn3c2-c2ccnc(NCCCNS(=O)(=O)c3ccc(Cl)cc3)c2)c1	2.4% (active)	34.4%	38.4%	58.3%	34.6%	44%	66.5%	43.5%
Cc1ccc(S(=O)(=O)N(CCc2ccc(Cl)cc2)S(=O)(=O)c2ccc(C)cc2)cc1	82%	98.8%	95.4%	101%	87.9%	93.3%	88.1%	91.7%
c1ccc(-c2nc(N3CCOCC3)c3c4c(sc3n2)CCCCC4)nc1	8.3% (active)	62.8%	71%	88.6%	23.7%	74.3%	83%	64.7%
CC/C=C\C[C@H](F)C/C=C1/C(=O)C=C[C@@H]1C/C=C\CCCC(=O)O	71.9%	68.8%	21.6%	30.9%	22.6%	-15.7% (active)	81.9%	22.3%
O=c1c(/C=C/c2ccco2)nnc(SCCN2CCOCC2)n1/N=C/c1ccc([N+](=O)[O-])cc1	68.2%	94.6%	97.4%	104%	31%	95%	93.1%	92%
COc1ccc(/C=C/C(=O)c2ccc(NC(=O)c3cc4cc5ccccc5nc4s3)cc2)cc1OC	87.7%	104%	102%	105%	80.3%	91.6%	104%	76.3%
CC(=O)C1=C(O)C=C2Oc3c(C(=O)/C=C/c4cc(C(F)(F)F)cc(C(F)(F)F)c4)c(O)c(C)c(O)c3[C@]2(C)C1=O	-18.7% (active)	-29.6% (active)	-33.9% (active)	-10.2% (active)	-42% (active)	-30% (active)	-87.4% (active)	-46% (active)
CCCN(CCC)CN(CCC)CCC	102%	91.4%	99.4%	103%	93%	95.7%	104%	101%
Nc1cc(O)cc2cccnc12	83.9%	87%	-9.72% (active)	79.7%	55.8%	80.3%	100%	99.8%
C=C1CC[C@@H]2[C@](C)(COC(C)=O)[C@H](OC(C)=O)CC[C@@]2(C)[C@@H]1CC(NCc1ccc(F)cc1)C1=CCOC1=O (some centres not stated)	26.6%	28.7%	32.7%	32%	16.6%	33.7%	89.3%	46.5%

Reference: PubChem BioAssay (NCI)
